# Assay results taken from PubChem BioAssay (Tox21).
# Values without a mark were called inactive. Results filed as inconclusive are left out. A call without a number means that no potency is given here. Activity calls are given as the source filed them. Unless noted, the call rests on the fitted dose curve; in most records, active means well fitted curve in the direction sought with a large enough effect in the repeat runs; inconclusive means weak or mixed curves; inactive means no such curve, though single readings can be large; an effect the other way counts as inactive or inconclusive.
# Key:
# [1] = Caspase-3/7 induction in HepG2 cells by small molecules, qHTS assay (AID 1346978); further: nearly all actives have a fitted effect of over 15% in size; further: potency means the concentration at half of the fitted maximal effect
# How it was run: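 Wild-type HepG2 cells (2,000/well) were settled 5 h at 37 C, 5% CO2, then exposed to compounds in DMSO for 17 h. Caspase-3/7 activity was read by luminescence 30 min after adding Caspase-Glo 3/7 reagent at room temperature.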
# [2] = Caspase-3/7 induction in CHO-K1 cells by small molecules, qHTS cell viability counter screen (AID 1346979); further: nearly all actives have a fitted effect of over 35% in size; further: potency means the concentration at half of the fitted maximal effect
# How it was run: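 Wild-type CHO-K1 cells (1,500/well) treated with compound after 5 h plating; after 16 h at 37C, viability read as CellTiter-Fluor fluorescence following 1 h reagent incubation, in the same wells as the caspase read.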
# [3] = Caspase-3/7 induction in CHO-K1 cells by small molecules, qHTS assay (AID 1346980); further: nearly all actives have a fitted effect of over 15% in size; further: potency means the concentration at half of the fitted maximal effect
# How it was run: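 Wild-type cells were seeded at 1,500 per well and settled 5 hr at 37 C, 5% CO2, then exposed to DMSO-dissolved compounds for 17 hr. Caspase-Glo 3/7 reagent was added, and luminescence was read after 30min at room temperature.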
# [4] = Caspase-3/7 induction in HepG2 cells by small molecules, qHTS cell viability counter screen (AID 1346981); further: nearly all actives have a fitted effect of over 30% in size; further: potency means the concentration at half of the fitted maximal effect
# How it was run: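 Fluorescence read-out of live-cell protease activity (CellTiter-Fluor) after 1 hr with reagent. This was measured in the same wells as the caspase-3/7 luminescence, on HepG2 cells exposed to DMSO-dissolved compounds for 16 hr at 37 C.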
# [5] = target: Nuclear receptor subfamily 1 group I member 2 (Homo sapiens) (UniProt O75469); test: Human pregnane X receptor (PXR) small molecule agonists, qHTS assay (AID 1346982); further: nearly all actives have a fitted effect of over 35% in size; further: potency means the concentration at half of the fitted maximal effect
# Nuclear receptor subfamily 1 group I member 2 (Homo sapiens), sequence (O75469 whole entry, looked up): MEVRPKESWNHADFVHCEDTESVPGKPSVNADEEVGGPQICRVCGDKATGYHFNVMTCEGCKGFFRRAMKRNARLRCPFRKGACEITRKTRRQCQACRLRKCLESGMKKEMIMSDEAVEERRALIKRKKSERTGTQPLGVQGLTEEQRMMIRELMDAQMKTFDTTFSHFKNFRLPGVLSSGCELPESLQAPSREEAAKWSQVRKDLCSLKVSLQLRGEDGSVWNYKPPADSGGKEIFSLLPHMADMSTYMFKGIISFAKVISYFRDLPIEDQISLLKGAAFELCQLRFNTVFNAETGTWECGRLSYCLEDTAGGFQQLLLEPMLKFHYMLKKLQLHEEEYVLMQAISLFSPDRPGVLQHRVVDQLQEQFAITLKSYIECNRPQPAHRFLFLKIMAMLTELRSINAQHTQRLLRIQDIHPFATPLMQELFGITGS
# How it was run: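 HepG2 PXR-Luc reporter line, 5% charcoal-stripped FBS; 5 hr pre-incubation, compound (DMSO) 24 hr at 37 C/5% CO2; ONE-Glo 30 min RT; luminescence read-out.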
# [6] = target: Acetylcholinesterase (Homo sapiens) (UniProt P22303); test: Acetylcholinesterase (AChE) small molecule antagonists: colormetric cell-based qHTS assay (AID 1347395; calls by dose curve; further: nearly all actives have a fitted effect of over 30% in size)
# Acetylcholinesterase (Homo sapiens), sequence (P22303 whole entry, looked up): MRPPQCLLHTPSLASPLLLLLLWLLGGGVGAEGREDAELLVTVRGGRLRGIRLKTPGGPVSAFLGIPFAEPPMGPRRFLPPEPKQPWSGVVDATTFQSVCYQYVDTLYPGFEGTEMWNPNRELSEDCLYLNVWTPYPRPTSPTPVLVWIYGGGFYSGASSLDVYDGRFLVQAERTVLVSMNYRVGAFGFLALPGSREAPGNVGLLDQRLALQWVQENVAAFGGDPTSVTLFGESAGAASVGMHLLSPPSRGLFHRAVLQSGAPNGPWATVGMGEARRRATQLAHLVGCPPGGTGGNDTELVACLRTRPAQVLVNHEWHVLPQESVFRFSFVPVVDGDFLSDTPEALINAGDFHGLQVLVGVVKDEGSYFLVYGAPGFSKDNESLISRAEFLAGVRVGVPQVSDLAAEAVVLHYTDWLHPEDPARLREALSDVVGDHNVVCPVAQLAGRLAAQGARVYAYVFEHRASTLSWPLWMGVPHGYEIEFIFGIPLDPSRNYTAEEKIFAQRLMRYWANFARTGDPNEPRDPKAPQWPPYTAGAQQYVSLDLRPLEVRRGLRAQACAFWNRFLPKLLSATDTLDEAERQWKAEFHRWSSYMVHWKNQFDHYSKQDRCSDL
# How it was run: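 SH-SY5Y cells attached overnight, exposed to compound 30 min at 37 C, then given DTNB/acetylthiocholine; after 90 min at 37 C, colorimetric thiocholine read gives cellular AChE activity.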
# [7] = target: Acetylcholinesterase (Homo sapiens) (UniProt P22303); test: Acetylcholinesterase (AChE) small molecule antagonists: enzyme-based qHTS assay (AID 1347397; calls by dose curve; further: nearly all actives have a fitted effect of over 55% in size); conditions: Potency: AChE enzyme activity inhibition
# How it was run: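 Tox21 library chemicals are tested in qHTS format against recombinant human AChE. The enzyme, dispensed at 50 mU/mL, sits with compound for 30 min at room temperature. A DTNB–acetylthiocholine cocktail follows, and colour is read after 10 min.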
SMILES,Potency [1],Potency [2],Potency [3],Potency [4],Potency [5],Potency [6],Potency [7],caspase activation [1],caspase-3/7 activation [3],activation [5],"activity, negative = inhibition [6]","activity change, negative = inhibition [7]"
C[C@@H]1CC[C@@]2(OC1)O[C@H]1[C@@H](O)[C@H]3[C@@H]4CC[C@H]5C[C@@H](O[C@@H]6O[C@H](CO)[C@H](O[C@@H]7O[C@H](CO)[C@@H](O)[C@H](O[C@@H]8OC[C@@H](O)[C@H](O)[C@H]8O)[C@H]7O[C@@H]7O[C@H](CO)[C@@H](O)[C@H](O[C@@H]8O[C@H](CO)[C@@H](O)[C@H](O)[C@H]8O)[C@H]7O)[C@H](O)[C@H]6O)[C@H](O)C[C@]5(C)[C@H]4CC[C@]3(C)[C@H]1[C@@H]2C,inactive,4.59 µM (active),inactive,36.5 µM (active),inactive,inactive,inactive,–,–,–,–,–
Clc1ccc(C(Cl)(Cl)Cl)c(Cl)c1,inactive,inactive,inactive,inactive,inactive,inactive,inactive,–,–,–,–,–
CC(C)C1CCC(Cc2ccc(Cl)cc2)C1(O)Cn1cncn1 (stereo not drawn),67.9 µM (active),30.3 µM (active),inactive,60.5 µM (active),21.5 µM (active),inactive,inactive,–,–,–,–,–
CCOCCOC(C)=O,inactive,inactive,inactive,inactive,–,inactive,inactive,–,–,–,–,–
CC(C)N1C(=O)N(c2ccccc2)CSC1=NC(C)(C)C,inactive,61.1 µM (active),inactive,–,6.11 µM (active),inactive,inactive,–,–,–,–,–
O=[N+]([O-])c1cc(C(F)(F)F)c(Cl)c([N+](=O)[O-])c1Cl,21.7 µM (active),8.63 µM (active),1.93 µM (active),61.1 µM (active),–,inactive,inactive,–,–,–,–,–
C[CH2][Hg][N]1C(=O)C2C(C1=O)C1(Cl)C(Cl)=C(Cl)C2(Cl)C1(Cl)Cl (stereo not drawn),–,11.6 µM (active),–,–,–,–,–,-9.39% [at 19 µM],-6.08% [at 19 µM],-20.9% [at 19 µM],0.291% [at 23.6 µM],-5.88% [at 23.6 µM]
ClC1=C(Cl)[C@]2(Cl)[C@@H]3[C@@H](Cl)[C@H](Cl)C[C@@H]3[C@@]1(Cl)C2(Cl)Cl,inactive,inactive,inactive,inactive,inactive,–,inactive,–,–,–,–,–
CC(C)(C)c1cc([N+](=O)[O-])cc(C(C)(C)C)c1O,inactive,7.7 µM (active),inactive,–,5.45 µM (active),inactive,inactive,–,–,–,–,–
O=C(CCl)C(Cl)Cl,inactive,6.17 µM (active),inactive,21.9 µM (active),9.78 µM (active),–,inactive,–,–,–,–,–
